VLA-4 inh: inhibition in a human VLA-4 binding assay; P13612; VLA-4 expressing cells, ligand binding flow cytometry; inhibition, % (about 7 µM as worked out from the volumes in the protocol); 330,000 tested, 0.2% active
GRK2 inh: inhibitors of human GRK2 displacing RNA aptamer. inhibition of aptamer binding, % at 10 µM. bead flow cytometry, FAM-aptamer displacement from GRK2. 330,000 tested, 0.59% active;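 active means inhibition of aptamer binding above 40%, roughly 3 SD of noise, on plates passing a quality check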;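 further: median bead fluorescence of bound FAM aptamer so fluorescent compounds give negative values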
Pemphigus Ab inh: human desmoglein-3 autoantibody binding inhibition. P32926. DSG3-coupled beads, scFv-anti-DSG3-GFP binding, flow cytometry; active compounds read low. binding (percent of control), % at 10 µM. 310,000 tested, 0.48% active. AID 588358;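 active means binding more than 3 SD below its plate's average and above zero; inconclusive means below that plate limit but binding exactly zero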;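 further: hits lower antibody fragment binding to DSG3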
HDAC3 inhib: blocks human histone deacetylase 3; O15379; recombinant HDAC3, fluorogenic peptide/trypsin coupled, fluorescence; inhibition, % at 8.3 µM; 320,000 tested, 0.15% active; AID 2718; in the data active means inhibition above about 26%, passing the limit was not always enough; inconclusive means no clear call, values can overlap the other calls
LANA-H2A inh: blocks KSHV LANA binding to histone H2A/H2B; cell-free LANA-H2A/H2B peptide, fluorescence polarization; inhibition, % (concentration not given with the values); 320,000 tested, 0.6% active; AID 2629; in the data active means inhibition mostly above about 10%, no sharp cut-off; inactive means mostly below about 6.7%
Target sequence (Q9QR71 whole entry, looked up): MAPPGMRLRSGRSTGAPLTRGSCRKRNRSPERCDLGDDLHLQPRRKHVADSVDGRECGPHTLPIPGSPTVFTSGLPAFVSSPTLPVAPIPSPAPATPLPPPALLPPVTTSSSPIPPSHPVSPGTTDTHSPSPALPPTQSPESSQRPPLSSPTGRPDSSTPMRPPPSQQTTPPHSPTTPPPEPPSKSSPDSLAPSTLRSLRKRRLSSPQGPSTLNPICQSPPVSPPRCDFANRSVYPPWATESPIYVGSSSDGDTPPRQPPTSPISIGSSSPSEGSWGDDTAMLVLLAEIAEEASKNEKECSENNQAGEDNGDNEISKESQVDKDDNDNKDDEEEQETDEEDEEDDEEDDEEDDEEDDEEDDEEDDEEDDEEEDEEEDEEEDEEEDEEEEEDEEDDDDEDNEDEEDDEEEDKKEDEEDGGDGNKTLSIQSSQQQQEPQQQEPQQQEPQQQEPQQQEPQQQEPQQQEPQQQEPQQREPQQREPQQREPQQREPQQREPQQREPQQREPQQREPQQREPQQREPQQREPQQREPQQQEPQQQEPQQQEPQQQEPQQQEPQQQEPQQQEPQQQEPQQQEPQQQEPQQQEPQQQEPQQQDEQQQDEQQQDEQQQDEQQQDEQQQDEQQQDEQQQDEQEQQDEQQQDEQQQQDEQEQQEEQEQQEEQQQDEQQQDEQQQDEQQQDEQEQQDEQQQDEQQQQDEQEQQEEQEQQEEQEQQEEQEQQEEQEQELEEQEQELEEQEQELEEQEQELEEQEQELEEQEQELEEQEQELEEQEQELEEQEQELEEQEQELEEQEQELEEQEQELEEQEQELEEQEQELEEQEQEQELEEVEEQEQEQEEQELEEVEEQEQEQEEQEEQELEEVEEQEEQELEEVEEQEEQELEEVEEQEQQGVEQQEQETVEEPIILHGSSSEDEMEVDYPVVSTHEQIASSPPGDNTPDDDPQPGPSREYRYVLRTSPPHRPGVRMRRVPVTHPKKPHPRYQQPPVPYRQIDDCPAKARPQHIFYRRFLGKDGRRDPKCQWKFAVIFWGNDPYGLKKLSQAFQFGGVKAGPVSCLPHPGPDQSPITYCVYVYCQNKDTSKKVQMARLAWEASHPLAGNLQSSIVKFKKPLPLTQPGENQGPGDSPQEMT
PKD1 kinase inh: inhibitors of human PKD1 kinase | inhibition, % (test concentration not listed) | 200,000 tested, 0.056% active | PKD1 kinase fluorescence polarization assay | AID 797 | Q15139
VLA-4 mod pick: confirmation of allosteric modulators of human VLA-4 integrin. inhibition, % at 6.7 µM. shares compounds with VLA-4 inh. AID 2813. U937 cells, HUTS-21 LIBS mAb binding, flow cytometry; LDV ligand present at threefold Kd. 1,300 tested, 2% active; in the data active means inhibition above about 40%;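 further: 0% = ligand without compound and 100% = no ligand background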
GRK2 inh confirm: confirmation of human GRK2 inhibitors displacing RNA aptamer; bead-bound GRK2, FAM-aptamer displacement, flow cytometry; shares compounds with GRK2 inh; aptamer displacement, % at 10 µM; AID 504451; 2,000 tested, 4% active;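 active means aptamer displacement above 40%, near three times the noise of non-fluorescent compounds, on plates passing quality checks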;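 further: negative values mostly reflect intrinsic compound fluorescence rather than true enhancement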
Aptamer quench: counter-screen for GRK2 aptamer inhibitors: fluorescent aptamer quenchers | 110 tested, under 10 active | fluorescence change (kMESF span), kMESF (no concentration beside the values) | shares compounds with GRK2 inh | Fluorescent RNA aptamer beads, quenching, flow cytometry; active compounds read high;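 active means compounds whose bead fluorescence drops by more than 37 kMESF across the dose range, marking them as dye quenchers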
FAM quench CP1: counter-screen for GRK2 aptamer inhibitors: fluorescent aptamer quenchers. shares compounds with GRK2 inh. Carboxyfluorescein RNA aptamer on beads, flow cytometry quenching; active compounds read low. fluorescence response (% of DMSO), % at 10 µM. 2,000 tested, under 10 active;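 active means compounds that quench the bead-bound fluorescent RNA probe, cutting fluorescence to under half of the solvent control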;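 further: counterscreen run without GRK2 so only probe quenching by compound is measured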
GRK2 confirm 2: confirmation of human GRK2 inhibitors binding RNA aptamer site | inhibition of aptamer binding, % at 10 µM | 360 tested, under 10 active | shares compounds with GRK2 inh | bead-bound GRK2, FAM-aptamer displacement, flow cytometry;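 active means inhibition of aptamer binding above 40%, about triple the noise seen with nonglowing compounds, on plates passing quality control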;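 further: negative values mostly come from compounds that fluoresce themselves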
Aptamer quench 2: counter-screen for GRK2 aptamer inhibitors: fluorescent aptamer quenchers | shares compounds with GRK2 inh | Streptavidin beads, FAM-RNA aptamer fluorescence quenching, flow cytometry | change in fluorescence (kMESF span), kMESF (test concentration not listed) | 25 tested, under 10 active;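 active means compounds quenching the bead-bound labeled aptamer, with fluorescence dropping by more than 37 kMESF over the dose range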
FAM quench SP: counter-screen for GRK2 binding hits: quenchers of fluorescent RNA aptamer; shares compounds with GRK2 inh; carboxyfluorescein RNA aptamer beads, flow cytometry quenching; active compounds read low; fluorescence response vs DMSO, % at 10 µM; 360 tested, under 10 active;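 active means response vs DMSO under 50%, meaning signal dropped by over half, treated as fluorescence quencher; inconclusive means no clear call, values can overlap the other calls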;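 further: labelled aptamer on streptavidin beads without GRK2 as a quench counter-screen; 100% = bead fluorescence of DMSO wells and lower means quenching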
FAM quench DR: counter-screen for GRK2 aptamer binding inhibitors: aptamer fluorescence quenching; Bead-bound FAM RNA aptamer fluorescence quenching, flow cytometry; active compounds read low; fluorescence ratio to DMSO, % at 11.1 µM; AID 588496; 35 tested, under 10 active; shares compounds with GRK2 inh;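 active means compounds that dim the fluorescent label, raw bead signal shifting by over 33 units between lowest and highest dose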
* marks the source's active call; other numbers are inactive results; i = inactive; ? = inconclusive; . = no result shown. Only some compounds are listed: those with a hit (about 1.8% of all), similar ones and a draw of the others. Unless noted, no stated cut-off is given here; in the data, active means inhibition above about 50%; inactive means the rest.

SMILES	VLA-4 inh	GRK2 inh	Pemphigus Ab inh	HDAC3 inhib	LANA-H2A inh	PKD1 kinase inh	VLA-4 mod pick	others
O=C(O)c1ccc2c(c1)C(=O)/C(=C/c1ccccc1)C2=O	13	16	101	0	2	-2	.
COc1ccc(C(=O)Nc2ccc(Cl)cc2F)cc1S(=O)(=O)N1CCCC1	-5	0	101	-3	-1	.	.
Cc1nc2ccccn2c1-c1ccnn1S(=O)(=O)c1ccc(F)cc1	14	0	114	.	-3	.	.
O=C(CSc1nc2ccccc2c(=O)n1-c1ccccc1)NC(=O)CN1CCCC1=O	10	70*	106	1	-2	6	.	GRK2 inh confirm=50*;Aptamer quench=12;FAM quench CP1=103;GRK2 confirm 2=28;FAM quench SP=100;FAM quench DR=96
COc1ccccc1NC(=S)N1CCC(c2nc3cc(C)c(C)cc3[nH]2)CC1	11	1	104	1	3	-6	.
C=CCN(CC=C)C(=O)C1c2ccccc2Oc2ccccc21	.	.	107	.	.	.	.
Cc1ccc(C(=O)/C=C\C(=O)c2ccc(C)cc2)cc1	68*	6	98	-6	10	-1	30
CCOC(=O)c1cc(C(=O)OCC)c2cc(Br)ccc2n1	11	3	117	4	1	0	.
FC(F)(F)c1cccnc1N1CCN(c2ncnc3nc[nH]c23)CC1	50*	0	105	-1	-2	-1	7
Fc1ccc(CCNC(=S)Nc2ccc(F)cc2)cc1	3	1	133	.	.	-7	.
O=C(NCCC1=CCCCC1)C1CCN(c2nnc(-n3cccc3)s2)CC1	56*	3	105	1	3	-11	5	GRK2 inh confirm=-2;FAM quench CP1=98
Cc1cc(C(=O)NC2CCCc3c2cnn3-c2ccccc2F)nc(C)n1 (stereo unspecified)	-9	3	106	4	-2	.	.
COC(=O)c1ccc2nc(NC(=O)CN3C(=O)CCC3=O)sc2c1	8	1	.	-1	-1	-4	.
COC(=O)c1ccccc1NC(=O)C1CCN(C(=O)c2cc(OC)c(OC)c(OC)c2)CC1	8	1	98	-4	5	8	7
O=C(O)C1CC(c2cccc(Br)c2)=NO1 (stereo unspecified)	13	0	119	-2	0	-9	.	GRK2 confirm 2=-5;FAM quench SP=107
c1ccc(-c2sc3ccccc3c2-c2ccc(OCCN3CCCC3)cc2)cc1	46	0	119	-2	-3	.	24
COc1ccc([N+](=O)[O-])cc1NC(=O)CCS(=O)(=O)c1ccc(Br)cc1	0	54*	78	2	2	.	.	GRK2 inh confirm=33;Aptamer quench=-7.6;FAM quench CP1=102;Aptamer quench 2=1.9;FAM quench DR=97
O=C(Nc1cccnc1)c1ccccc1Cl	-8	81*	107	-11	-4	.	.	GRK2 inh confirm=-2;FAM quench CP1=97
Nc1ncnc2c1ncn2[C@@H]1O[C@H](CNCc2ccccc2OCc2ccc(Cl)cc2Cl)[C@@H](O)[C@H]1O	37	0	101	-6	-4	.	.
CCOc1cc(N2CCOCC2)c(OCC)cc1NC(=O)c1ccccc1N1CCCC1=O	.	.	99	.	.	.	.
O=C(O)CC(c1cccc([N+](=O)[O-])c1)N1Cc2ccccc2C1=O (stereo unspecified)	0	0	104	3	-3	-2	.
Cc1ccc2oc(C(=O)N(C)Cc3ccc(C)o3)c(C)c2c1	15	0	101	6	-8	.	.
CCOC(=O)N1CCC(N2Cc3cccc(C(=O)NCc4ccc(C)cc4)c3C2=O)CC1	50*	0	105	-3	4	-9	14
COc1ccc(N(C(=O)c2cnsn2)C(C(=O)NC2CCCCC2)c2ccncc2)cc1 (stereo unspecified)	41	4	96	4	-4	-16	-11
Cc1cc(NC(=O)CSc2nc(-c3cccnc3)ccc2C#N)no1	4	0	89	-3	2	7	.
SMILES	VLA-4 inh	GRK2 inh	Pemphigus Ab inh	HDAC3 inhib	LANA-H2A inh	PKD1 kinase inh	VLA-4 mod pick	others
CC(C)(C)C(=O)NC(c1ccccc1)c1c(O)ccc2ccccc12 (stereo unspecified)	-7	0	104	-4	-4	.	.
N=C(N)N=Nc1c(O)[nH]c2ccc(Br)cc12	53*	0	80	4	1	1	0
COc1ccc(Cl)cc1N1C(=O)[C@@H]2C(c3cccc(OC)c3OC)=NO[C@@H]2C1=O	0	6	101	0	-2	7	.	GRK2 confirm 2=8;FAM quench SP=102
CC1CCC(NC(=O)N(CCCl)N=O)CC1 (stereo unspecified)	65*	26	89	-1	2	.	0	GRK2 inh confirm=-6;FAM quench CP1=103
Cc1ccc(S(=O)(=O)Nc2ccc(N(C)C)cc2)cc1	8	9	99	5	-1	4	5
O=C(Nc1ccccc1)OCc1cnc(Cl)s1	0	2	102	-2	2	-8	3
O=C(Cc1ccc(S(=O)(=O)N2CCOCC2)s1)N1CCN(S(=O)(=O)c2ccc(Cl)cc2)CC1	-7	0	94	-8	13	.	.
CCN1CCN(C(=O)NC2CCCCC2)CC1	-2	0	103	-7	-2	.	.

Screening data from PubChem BioAssay.
